This is an account of results in PMC7862700, “An all-to-all approach to the identification of sequence-specific readers for epigenetic DNA modifications on cytosine”.

What all share (assay): DAPPL (digital affinity profiling via proximity ligation, sequencing); 10 mM Tris-HCl pH 7.5, 50 mM NaCl, 1 mM DTT, 4% glycerol, room temperature, 30 min; GST-TFs on glutathione beads, 16-mer random dsDNA library, 0.1% formaldehyde crosslink after washing; high values mean tight binding
Holding throughout (conditions): protein: recombinant; tags: N-terminal GST; dsDNA, one strand shown

The target in one test is T1, ELK1 (Homo sapiens, UniProt P19419 1-428).
T1 sequence: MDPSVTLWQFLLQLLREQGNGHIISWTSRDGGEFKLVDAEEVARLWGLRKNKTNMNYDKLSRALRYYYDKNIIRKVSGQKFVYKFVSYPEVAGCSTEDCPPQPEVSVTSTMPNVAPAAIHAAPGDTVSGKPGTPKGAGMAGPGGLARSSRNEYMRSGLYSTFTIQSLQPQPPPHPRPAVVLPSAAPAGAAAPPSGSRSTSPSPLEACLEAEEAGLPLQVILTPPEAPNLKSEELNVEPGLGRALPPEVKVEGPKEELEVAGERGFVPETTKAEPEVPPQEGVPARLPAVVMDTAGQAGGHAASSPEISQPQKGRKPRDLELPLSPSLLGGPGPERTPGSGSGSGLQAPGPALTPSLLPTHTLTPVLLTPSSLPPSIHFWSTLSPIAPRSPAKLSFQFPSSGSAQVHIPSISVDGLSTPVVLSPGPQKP
The method in brief: (§1)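 Binding signal is given per hexamer as its read frequency for a factor divided by its frequency in the tag-only sample. GST-fused human transcription factors were expressed in yeast, captured on glutathione beads, barcoded with DNA and pooled with that sample, then incubated with 200 nmole of a 16-mer random double-stranded DNA library in Tris/NaCl/DTT/glycerol buffer for 30 min at room temperature. The pools were then washed, crosslinked, proximity-ligated, amplified by PCR and sequenced on an Illumina NextSeq500.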

The target of another test is T2, GABPA (Homo sapiens, UniProt Q06546 1-454).
T2 sequence: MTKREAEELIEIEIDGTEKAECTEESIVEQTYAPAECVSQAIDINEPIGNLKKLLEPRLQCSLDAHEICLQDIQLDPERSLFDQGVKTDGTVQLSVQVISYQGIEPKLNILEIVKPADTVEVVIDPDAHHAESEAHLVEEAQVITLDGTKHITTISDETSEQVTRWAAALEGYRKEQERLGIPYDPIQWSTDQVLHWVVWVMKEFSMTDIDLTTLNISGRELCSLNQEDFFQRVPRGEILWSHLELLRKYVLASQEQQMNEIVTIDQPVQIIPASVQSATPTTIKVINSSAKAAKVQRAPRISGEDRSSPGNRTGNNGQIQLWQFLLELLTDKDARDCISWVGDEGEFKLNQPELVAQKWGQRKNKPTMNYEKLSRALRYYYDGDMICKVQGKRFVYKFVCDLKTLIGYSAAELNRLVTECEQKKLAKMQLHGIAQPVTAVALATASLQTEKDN
In short, it runs like this:
as §1

A further test addresses ELF1 (Homo sapiens, UniProt P32519 1-619). In short, it runs like this: as §1
A further test concerns the target T3, EHF (Homo sapiens, UniProt Q9NZC4 1-300).
T3 sequence: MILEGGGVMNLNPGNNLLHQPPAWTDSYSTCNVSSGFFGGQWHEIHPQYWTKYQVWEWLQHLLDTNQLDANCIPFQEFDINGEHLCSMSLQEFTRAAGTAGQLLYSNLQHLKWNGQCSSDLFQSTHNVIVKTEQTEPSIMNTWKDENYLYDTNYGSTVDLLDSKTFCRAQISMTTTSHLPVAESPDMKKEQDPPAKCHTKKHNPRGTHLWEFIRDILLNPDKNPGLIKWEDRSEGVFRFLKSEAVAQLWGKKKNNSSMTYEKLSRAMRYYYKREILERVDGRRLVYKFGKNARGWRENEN
In short, it runs like this:
as §1

The target of another test is SPI1 (Homo sapiens, UniProt P17947 1-270). The method in brief: as §1
A further test deals with T4, ELK4 (Homo sapiens, UniProt P28324-2 1-405).
T4 sequence: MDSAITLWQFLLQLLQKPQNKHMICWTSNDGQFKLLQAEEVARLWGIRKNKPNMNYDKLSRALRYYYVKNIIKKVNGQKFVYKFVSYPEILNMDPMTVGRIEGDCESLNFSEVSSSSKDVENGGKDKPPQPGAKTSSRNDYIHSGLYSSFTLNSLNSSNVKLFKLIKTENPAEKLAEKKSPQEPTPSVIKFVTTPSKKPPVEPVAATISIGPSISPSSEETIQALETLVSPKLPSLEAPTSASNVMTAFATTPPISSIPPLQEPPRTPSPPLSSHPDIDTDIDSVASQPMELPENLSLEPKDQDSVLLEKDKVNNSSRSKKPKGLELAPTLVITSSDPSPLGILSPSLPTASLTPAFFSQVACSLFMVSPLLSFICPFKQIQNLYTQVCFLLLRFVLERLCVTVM
In short, it runs like this: as §1

The target of the next test is T5, ETV2 (Homo sapiens, UniProt O00321 1-342).
T5 sequence: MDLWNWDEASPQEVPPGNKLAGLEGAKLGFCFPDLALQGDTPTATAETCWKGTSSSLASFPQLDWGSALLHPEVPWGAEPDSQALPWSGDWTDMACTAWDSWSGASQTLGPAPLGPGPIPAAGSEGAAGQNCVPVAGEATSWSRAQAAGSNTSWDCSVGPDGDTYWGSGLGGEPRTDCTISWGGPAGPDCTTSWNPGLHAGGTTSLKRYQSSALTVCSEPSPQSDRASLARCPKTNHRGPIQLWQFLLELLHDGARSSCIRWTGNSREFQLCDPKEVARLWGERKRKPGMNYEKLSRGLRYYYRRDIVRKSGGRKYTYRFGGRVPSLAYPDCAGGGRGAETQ
In short, it runs like this:
as §1

Another test addresses T6, ELF3 (Homo sapiens, UniProt P78545 1-371).
T6 sequence: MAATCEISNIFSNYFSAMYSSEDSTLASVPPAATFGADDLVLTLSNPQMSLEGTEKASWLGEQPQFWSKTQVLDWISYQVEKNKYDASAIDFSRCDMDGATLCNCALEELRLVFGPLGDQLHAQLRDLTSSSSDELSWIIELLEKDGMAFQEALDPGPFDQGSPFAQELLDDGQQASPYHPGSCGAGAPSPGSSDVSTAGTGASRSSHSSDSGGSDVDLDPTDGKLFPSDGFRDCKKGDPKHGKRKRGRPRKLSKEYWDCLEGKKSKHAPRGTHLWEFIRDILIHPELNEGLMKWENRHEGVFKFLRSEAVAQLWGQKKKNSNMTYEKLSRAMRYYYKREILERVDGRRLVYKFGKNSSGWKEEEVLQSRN
In short, it runs like this: as §1

The target of a further test is CRX (Homo sapiens, UniProt O43186 1-299). The method in brief: as §1
CRX, sequence (O43186 whole entry): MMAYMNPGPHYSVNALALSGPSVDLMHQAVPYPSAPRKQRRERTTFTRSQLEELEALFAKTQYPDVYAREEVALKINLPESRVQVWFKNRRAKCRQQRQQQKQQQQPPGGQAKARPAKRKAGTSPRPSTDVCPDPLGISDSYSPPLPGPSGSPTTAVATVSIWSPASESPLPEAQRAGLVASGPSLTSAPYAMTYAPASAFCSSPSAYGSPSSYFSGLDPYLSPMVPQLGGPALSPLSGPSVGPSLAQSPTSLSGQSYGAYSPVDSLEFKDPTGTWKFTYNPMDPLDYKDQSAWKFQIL
The next test has as its target ETV1 (Homo sapiens, UniProt P50549 1-477). In short, it runs like this: as §1
For a further test, the target named is T7, ETS2 (Homo sapiens, UniProt P15036 1-469).
T7 sequence: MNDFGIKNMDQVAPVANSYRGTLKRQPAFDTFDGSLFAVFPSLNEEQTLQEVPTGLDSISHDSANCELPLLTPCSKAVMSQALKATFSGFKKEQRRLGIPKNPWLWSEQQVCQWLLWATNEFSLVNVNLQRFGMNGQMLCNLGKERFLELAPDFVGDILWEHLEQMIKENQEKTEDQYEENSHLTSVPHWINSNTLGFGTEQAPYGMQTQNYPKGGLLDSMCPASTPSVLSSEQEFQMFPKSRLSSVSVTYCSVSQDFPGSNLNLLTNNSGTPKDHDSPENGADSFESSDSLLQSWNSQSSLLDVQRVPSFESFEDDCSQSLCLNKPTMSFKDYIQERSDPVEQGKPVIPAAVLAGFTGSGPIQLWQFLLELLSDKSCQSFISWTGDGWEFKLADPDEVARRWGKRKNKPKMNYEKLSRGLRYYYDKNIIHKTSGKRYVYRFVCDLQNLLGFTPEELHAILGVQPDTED
In short, it runs like this:
as §1

A further test concerns the target T8, ETV7 (Homo sapiens, UniProt Q9Y603 1-341).
T8 sequence: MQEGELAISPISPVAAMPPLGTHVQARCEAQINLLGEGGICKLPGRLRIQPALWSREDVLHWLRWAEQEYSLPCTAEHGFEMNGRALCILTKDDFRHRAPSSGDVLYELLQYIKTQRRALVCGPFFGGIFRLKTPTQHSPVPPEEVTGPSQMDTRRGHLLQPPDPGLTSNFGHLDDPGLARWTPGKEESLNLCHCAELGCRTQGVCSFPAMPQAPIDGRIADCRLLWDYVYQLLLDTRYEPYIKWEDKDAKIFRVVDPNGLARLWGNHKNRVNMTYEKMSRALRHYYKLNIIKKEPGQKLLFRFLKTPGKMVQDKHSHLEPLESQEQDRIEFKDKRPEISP
The method in brief: as §1

The target in the next test is T9, ELF5 (Homo sapiens, UniProt Q9UKW6-2 1-255).
T9 sequence: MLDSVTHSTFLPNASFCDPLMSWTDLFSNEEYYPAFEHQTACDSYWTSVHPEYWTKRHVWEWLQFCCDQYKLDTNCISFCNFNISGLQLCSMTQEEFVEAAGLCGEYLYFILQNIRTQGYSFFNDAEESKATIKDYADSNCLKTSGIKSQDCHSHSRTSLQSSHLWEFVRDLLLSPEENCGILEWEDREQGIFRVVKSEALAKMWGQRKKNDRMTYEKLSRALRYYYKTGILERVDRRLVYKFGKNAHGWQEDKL
In short, it runs like this: as §1

The next test has as its target ETV6 (Homo sapiens, UniProt P41212 1-452). In short, it runs like this: as §1

ELF1, sequence (P32519 whole entry): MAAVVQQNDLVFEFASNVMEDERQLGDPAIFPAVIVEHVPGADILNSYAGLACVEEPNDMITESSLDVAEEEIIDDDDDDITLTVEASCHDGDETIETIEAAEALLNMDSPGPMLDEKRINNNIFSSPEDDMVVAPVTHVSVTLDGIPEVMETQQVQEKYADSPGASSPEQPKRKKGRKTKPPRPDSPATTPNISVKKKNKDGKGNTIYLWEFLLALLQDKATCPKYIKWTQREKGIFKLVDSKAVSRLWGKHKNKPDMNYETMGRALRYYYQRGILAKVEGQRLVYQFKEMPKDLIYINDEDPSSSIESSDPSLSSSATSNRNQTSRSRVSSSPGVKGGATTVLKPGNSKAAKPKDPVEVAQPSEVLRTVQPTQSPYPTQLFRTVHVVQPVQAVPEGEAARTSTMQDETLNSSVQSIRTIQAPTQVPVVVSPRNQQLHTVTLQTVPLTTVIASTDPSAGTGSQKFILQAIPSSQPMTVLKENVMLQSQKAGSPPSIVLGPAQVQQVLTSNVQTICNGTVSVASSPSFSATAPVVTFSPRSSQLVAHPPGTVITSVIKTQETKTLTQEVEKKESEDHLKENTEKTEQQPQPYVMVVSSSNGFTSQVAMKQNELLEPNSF
ETV1, sequence (P50549 whole entry): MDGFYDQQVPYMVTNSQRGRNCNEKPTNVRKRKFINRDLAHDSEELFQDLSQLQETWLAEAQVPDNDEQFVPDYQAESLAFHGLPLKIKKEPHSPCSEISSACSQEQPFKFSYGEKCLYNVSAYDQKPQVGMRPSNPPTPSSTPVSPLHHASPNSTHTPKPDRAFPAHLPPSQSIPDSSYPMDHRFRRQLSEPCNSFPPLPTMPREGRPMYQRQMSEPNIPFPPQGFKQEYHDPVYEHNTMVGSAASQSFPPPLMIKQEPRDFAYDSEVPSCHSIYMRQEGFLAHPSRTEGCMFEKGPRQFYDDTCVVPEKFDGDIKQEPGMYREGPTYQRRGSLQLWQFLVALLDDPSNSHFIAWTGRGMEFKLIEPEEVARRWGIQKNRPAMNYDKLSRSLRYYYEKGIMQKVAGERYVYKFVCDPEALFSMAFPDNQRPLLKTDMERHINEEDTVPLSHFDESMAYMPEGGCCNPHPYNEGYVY
ETV6, sequence (P41212 whole entry): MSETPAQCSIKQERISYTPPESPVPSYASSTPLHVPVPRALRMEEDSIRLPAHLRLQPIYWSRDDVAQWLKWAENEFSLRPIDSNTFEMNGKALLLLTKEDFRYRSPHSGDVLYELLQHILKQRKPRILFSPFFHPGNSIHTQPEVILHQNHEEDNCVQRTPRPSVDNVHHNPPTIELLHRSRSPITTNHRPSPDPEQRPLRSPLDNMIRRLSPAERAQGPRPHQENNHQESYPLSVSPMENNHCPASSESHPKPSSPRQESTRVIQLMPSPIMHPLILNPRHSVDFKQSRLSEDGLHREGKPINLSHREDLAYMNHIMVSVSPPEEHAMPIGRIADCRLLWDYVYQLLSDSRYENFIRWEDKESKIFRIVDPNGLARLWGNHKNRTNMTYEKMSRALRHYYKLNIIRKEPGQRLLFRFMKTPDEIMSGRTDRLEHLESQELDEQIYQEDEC

CAAAAG: the binding signal is 1.02 fold enrichment (6-mer frequency, TF over GST control) in the test with ELK1; 1.04 fold enrichment (6-mer frequency, TF over GST control) with GABPA; 1.01 fold enrichment (6-mer frequency, TF over GST control) with ELF1; 1 fold enrichment (6-mer frequency, TF over GST control) with EHF; 1.08 fold enrichment (6-mer frequency, TF over GST control) in the test with SPI1; 1.05 fold enrichment (6-mer frequency, TF over GST control) in the test with ELK4. Also, the binding signal with ETV2 was 1.05 fold enrichment (6-mer frequency, TF over GST control); with ELF3 it was 1.06 fold enrichment (6-mer frequency, TF over GST control); with CRX, 1.02 fold enrichment (6-mer frequency, TF over GST control); with ETV1, 1 fold enrichment (6-mer frequency, TF over GST control); in the test with ETS2 it was 1.04 fold enrichment (6-mer frequency, TF over GST control); with ETV7 it was 1 fold enrichment (6-mer frequency, TF over GST control). For the same sequence, the binding signal is 1 fold enrichment (6-mer frequency, TF over GST control) with ELF5 and 1.01 fold enrichment (6-mer frequency, TF over GST control) with ETV6.
